In ChEMBL document CHEMBL1961873, “Compounds: GSK PKIS; Assays: Nanosyn kinase panel” (2012):

Experiments:
[1] = target: Leukocyte tyrosine kinase receptor (Homo sapiens) (UniProt P29376); details: at 1 µM;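 note: each value is the mean inhibition of LTK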
[2] = target: Tyrosine-protein kinase Lyn (Homo sapiens) (UniProt P07948); details: at 0.1 µM
[3] = target: Tyrosine-protein kinase Lyn (Homo sapiens) (UniProt P07948); details: at 1 µM
[4] = target: Tyrosine-protein kinase Lyn (Homo sapiens) (UniProt P07948); details: at 0.1 µM; remark: listed apart in the source
[5] = target: Tyrosine-protein kinase Lyn (Homo sapiens) (UniProt P07948); details: at 1 µM; remark: listed apart in the source
[6] = target: T1, Tyrosine-protein kinase Mer (Homo sapiens) (UniProt Q12866); details: at 0.1 µM
T1 sequence (whole entry): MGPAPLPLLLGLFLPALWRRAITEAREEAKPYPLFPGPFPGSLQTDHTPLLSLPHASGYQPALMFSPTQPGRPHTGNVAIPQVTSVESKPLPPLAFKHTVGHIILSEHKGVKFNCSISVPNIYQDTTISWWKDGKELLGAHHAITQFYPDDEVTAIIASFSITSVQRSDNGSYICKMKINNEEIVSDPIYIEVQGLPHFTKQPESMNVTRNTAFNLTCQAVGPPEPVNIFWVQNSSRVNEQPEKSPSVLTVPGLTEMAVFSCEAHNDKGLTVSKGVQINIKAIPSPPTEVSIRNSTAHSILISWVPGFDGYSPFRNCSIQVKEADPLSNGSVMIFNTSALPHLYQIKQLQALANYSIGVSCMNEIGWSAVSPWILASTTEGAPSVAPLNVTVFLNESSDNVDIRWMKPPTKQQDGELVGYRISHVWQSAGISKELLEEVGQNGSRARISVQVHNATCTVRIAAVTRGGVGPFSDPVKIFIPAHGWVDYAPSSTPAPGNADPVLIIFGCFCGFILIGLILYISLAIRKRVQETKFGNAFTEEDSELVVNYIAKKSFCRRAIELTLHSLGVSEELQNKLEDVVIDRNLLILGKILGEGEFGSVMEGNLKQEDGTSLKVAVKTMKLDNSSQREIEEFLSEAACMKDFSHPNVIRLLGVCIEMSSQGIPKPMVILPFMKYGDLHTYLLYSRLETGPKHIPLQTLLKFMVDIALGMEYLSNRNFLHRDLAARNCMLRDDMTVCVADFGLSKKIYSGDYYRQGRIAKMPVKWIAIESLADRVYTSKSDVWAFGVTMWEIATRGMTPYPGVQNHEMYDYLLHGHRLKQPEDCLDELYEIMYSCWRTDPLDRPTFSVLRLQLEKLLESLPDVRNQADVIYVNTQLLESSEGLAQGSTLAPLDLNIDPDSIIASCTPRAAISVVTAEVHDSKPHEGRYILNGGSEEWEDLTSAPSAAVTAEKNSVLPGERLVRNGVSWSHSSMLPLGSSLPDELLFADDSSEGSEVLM

[7] = target: T1, Tyrosine-protein kinase Mer (Homo sapiens); details: at 1 µM
[8] = target: Hepatocyte growth factor receptor (Homo sapiens) (UniProt P08581); details: at 0.1 µM
[9] = target: Hepatocyte growth factor receptor (Homo sapiens) (UniProt P08581); details: at 1 µM
[10] = target: T2, Muscle, skeletal receptor tyrosine-protein kinase (Homo sapiens) (UniProt O15146); details: at 0.1 µM
T2 sequence (whole entry): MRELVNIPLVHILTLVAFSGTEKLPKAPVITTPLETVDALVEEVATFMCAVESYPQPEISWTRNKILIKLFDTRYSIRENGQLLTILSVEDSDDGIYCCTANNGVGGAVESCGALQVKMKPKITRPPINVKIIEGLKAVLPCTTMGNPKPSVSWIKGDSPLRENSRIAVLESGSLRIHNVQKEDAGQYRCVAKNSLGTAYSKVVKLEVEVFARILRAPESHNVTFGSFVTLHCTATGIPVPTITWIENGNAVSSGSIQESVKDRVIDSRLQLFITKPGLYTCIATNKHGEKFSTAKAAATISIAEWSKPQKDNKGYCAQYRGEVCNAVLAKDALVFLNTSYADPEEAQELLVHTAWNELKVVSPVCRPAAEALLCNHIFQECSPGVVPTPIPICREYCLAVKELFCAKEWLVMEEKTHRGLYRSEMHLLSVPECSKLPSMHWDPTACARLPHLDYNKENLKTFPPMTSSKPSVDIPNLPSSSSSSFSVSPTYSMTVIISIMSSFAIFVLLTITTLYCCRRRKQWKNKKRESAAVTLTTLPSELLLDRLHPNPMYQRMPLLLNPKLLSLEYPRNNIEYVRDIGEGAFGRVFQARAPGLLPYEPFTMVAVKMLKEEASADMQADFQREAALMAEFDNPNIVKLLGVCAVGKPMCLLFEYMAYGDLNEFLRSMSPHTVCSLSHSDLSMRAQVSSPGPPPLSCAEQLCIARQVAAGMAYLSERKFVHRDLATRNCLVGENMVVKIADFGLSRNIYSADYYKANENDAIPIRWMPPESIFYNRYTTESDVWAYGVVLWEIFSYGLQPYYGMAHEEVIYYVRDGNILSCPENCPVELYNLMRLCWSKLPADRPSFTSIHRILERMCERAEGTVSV

[11] = target: T2, Muscle, skeletal receptor tyrosine-protein kinase (Homo sapiens); details: at 1 µM
[12] = target: Platelet-derived growth factor receptor alpha (Homo sapiens) (UniProt P16234); details: at 0.1 µM
[13] = target: Platelet-derived growth factor receptor alpha (Homo sapiens) (UniProt P16234); details: at 1 µM
[14] = test system: Platelet-derived growth factor receptor alpha (Homo sapiens), P16234 [D842V]; details: at 0.1 µM
[15] = test system: Platelet-derived growth factor receptor alpha (Homo sapiens), P16234 [D842V]; details: at 1 µM
[16] = test system: Platelet-derived growth factor receptor alpha (Homo sapiens), P16234 [T674I]; details: at 0.1 µM
[17] = test system: Platelet-derived growth factor receptor alpha (Homo sapiens), P16234 [T674I]; details: at 1 µM
[18] = test system: Platelet-derived growth factor receptor alpha (Homo sapiens), P16234 [V561D]; details: at 0.1 µM
[19] = test system: Platelet-derived growth factor receptor alpha (Homo sapiens), P16234 [V561D]; details: at 1 µM
[20] = target: Platelet-derived growth factor receptor beta (Homo sapiens) (UniProt P09619); details: at 0.1 µM;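 note: reported value is the mean percent inhibition of the kinase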
Chain of Platelet-derived growth factor receptor beta (Homo sapiens) (P09619 whole entry): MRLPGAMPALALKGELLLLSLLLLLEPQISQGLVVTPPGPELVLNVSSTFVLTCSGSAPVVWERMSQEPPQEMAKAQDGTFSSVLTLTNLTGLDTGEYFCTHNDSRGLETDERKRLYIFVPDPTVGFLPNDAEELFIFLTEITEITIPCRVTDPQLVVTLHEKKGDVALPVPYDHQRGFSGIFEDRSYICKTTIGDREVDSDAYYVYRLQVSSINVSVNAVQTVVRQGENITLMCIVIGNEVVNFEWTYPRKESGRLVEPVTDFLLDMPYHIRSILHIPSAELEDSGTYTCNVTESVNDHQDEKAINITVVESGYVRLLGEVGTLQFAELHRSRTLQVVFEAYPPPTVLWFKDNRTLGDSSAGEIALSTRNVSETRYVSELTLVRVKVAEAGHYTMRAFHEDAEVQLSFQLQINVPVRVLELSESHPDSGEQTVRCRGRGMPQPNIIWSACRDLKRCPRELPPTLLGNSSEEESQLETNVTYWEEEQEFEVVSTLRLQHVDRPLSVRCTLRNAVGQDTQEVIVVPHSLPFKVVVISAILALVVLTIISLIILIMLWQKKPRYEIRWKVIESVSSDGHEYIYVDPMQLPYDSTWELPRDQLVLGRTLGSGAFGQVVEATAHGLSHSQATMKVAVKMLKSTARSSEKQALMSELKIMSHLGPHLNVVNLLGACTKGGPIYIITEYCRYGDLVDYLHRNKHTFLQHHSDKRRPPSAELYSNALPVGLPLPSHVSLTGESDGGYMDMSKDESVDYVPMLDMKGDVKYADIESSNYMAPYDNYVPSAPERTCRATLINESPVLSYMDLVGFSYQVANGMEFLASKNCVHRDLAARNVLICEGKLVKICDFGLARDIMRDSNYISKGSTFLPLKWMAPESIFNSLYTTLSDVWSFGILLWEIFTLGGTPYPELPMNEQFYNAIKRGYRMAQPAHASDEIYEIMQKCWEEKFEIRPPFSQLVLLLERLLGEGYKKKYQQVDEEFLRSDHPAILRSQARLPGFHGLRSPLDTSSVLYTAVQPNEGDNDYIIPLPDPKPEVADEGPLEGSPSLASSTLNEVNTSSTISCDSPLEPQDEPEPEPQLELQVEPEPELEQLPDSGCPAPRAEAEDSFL

Chain of Platelet-derived growth factor receptor alpha (Homo sapiens), P16234 [D842V] (P16234 whole entry D842V): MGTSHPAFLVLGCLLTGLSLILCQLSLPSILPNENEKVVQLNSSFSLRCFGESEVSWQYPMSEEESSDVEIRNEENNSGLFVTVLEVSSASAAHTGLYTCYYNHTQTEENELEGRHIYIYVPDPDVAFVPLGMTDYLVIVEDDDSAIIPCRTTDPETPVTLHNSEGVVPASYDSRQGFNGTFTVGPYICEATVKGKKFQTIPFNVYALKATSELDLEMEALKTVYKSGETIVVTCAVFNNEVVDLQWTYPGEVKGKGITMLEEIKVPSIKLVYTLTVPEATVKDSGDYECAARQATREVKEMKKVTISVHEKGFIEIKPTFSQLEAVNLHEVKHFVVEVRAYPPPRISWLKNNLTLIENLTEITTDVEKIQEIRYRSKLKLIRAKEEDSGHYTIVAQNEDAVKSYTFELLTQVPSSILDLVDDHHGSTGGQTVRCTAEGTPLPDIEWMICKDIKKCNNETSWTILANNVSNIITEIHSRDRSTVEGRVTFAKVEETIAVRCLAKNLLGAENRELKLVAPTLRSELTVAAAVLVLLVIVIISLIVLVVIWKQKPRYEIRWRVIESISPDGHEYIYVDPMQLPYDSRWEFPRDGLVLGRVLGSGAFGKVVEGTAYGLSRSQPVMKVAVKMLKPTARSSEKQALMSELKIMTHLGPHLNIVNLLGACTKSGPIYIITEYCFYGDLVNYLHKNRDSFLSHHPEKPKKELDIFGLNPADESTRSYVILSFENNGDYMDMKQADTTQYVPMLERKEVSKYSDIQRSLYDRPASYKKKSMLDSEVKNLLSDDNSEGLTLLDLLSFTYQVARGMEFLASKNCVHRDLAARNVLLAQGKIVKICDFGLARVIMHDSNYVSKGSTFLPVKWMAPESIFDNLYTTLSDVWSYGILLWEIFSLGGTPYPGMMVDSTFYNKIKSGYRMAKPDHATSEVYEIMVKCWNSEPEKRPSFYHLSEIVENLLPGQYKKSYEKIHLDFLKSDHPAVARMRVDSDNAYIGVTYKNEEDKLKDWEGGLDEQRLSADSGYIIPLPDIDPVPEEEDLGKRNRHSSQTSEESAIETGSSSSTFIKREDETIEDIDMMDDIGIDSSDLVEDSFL
Chain of Hepatocyte growth factor receptor (Homo sapiens) (P08581 whole entry): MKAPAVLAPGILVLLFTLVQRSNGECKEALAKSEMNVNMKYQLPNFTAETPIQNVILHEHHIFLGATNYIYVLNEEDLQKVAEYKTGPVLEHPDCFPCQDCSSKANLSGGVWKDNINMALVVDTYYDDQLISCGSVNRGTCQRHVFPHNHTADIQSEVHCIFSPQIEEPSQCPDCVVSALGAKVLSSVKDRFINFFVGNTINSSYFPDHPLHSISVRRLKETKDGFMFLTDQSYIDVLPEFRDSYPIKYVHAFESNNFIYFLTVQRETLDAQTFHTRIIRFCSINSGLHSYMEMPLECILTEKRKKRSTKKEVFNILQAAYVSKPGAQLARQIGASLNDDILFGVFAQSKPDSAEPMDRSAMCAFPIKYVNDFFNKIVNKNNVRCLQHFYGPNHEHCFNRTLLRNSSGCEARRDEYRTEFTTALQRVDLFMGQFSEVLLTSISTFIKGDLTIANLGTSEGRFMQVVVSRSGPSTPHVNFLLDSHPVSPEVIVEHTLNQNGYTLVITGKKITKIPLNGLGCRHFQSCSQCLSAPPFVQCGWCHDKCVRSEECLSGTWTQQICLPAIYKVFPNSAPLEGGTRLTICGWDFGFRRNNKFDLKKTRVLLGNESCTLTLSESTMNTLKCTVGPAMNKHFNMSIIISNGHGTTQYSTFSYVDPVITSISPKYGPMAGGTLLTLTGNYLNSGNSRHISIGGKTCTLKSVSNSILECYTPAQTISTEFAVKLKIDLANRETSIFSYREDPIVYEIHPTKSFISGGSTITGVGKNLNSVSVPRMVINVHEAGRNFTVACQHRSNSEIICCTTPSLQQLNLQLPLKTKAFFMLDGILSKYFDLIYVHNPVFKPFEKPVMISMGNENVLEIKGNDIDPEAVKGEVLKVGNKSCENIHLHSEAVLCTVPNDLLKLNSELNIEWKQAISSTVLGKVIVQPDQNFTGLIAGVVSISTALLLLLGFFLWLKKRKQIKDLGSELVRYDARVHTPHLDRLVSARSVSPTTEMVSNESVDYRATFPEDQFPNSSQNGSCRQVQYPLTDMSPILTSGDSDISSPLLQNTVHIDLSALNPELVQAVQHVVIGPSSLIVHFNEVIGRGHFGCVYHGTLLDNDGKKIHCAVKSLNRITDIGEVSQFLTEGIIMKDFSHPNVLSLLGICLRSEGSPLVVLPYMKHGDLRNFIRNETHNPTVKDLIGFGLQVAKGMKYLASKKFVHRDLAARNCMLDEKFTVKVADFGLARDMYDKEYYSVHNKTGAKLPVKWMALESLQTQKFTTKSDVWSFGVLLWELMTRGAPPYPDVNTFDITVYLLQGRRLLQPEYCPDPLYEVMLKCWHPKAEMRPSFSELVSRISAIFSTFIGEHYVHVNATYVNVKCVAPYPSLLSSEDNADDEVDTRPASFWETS
Chain of Platelet-derived growth factor receptor alpha (Homo sapiens), P16234 [V561D] (P16234 whole entry V561D): as the sequence (P16234 whole entry D842V) above, with V561D, V842D counted along it

Row | SMILES | inhibition [1] [%] | inhibition [2] [%] | inhibition [3] [%] | inhibition [4] [%] | inhibition [5] [%] | inhibition [6] [%] | inhibition [7] [%] | inhibition [8] [%] | inhibition [9] [%] | inhibition [10] [%] | inhibition [11] [%] | inhibition [12] [%] | inhibition [13] [%] | inhibition [14] [%] | inhibition [15] [%] | inhibition [16] [%] | inhibition [17] [%] | inhibition [18] [%] | inhibition [19] [%] | inhibition [20] [%]
1 | COc1ccc(-c2cc3c(N)ncnc3o2)cc1 | 0.01 | -0.81 | 3.66 | 1.13 | 3.28 | 0.56 | 2.01 | -2.37 | 0.32 | -1.04 | 2.3 | -1.4 | 16.5 | 2.85 | 9.77 | 1.44 | 4.01 | 3.4 | 19.1 | 1.93
2 | COC(=O)c1sc(-n2cnc3cc(OC)c(OC)cc32)cc1OCc1ccccc1C(F)(F)F | 6.79 | 9.46 | 19.6 | 6.71 | 14.7 | 1.24 | 2.08 | -0.86 | 6.35 | 15.4 | 48.1 | 26.1 | 66.3 | 18 | 66.5 | 9.67 | 44.6 | 22.2 | 70.6 | 14.9
3 | CC1=C(C(=O)Nc2cc(Cl)c3[nH]ncc3c2)C(c2ccc(C(F)(F)F)cc2)CC(=O)N1 (stereo not given) | 3.88 | 5.29 | 10.9 | 3.46 | 9.12 | 1.72 | 0.92 | 0.14 | 4.94 | 50.2 | 9.6 | 4.87 | 8.87 | 2.44 | 4.3 | 5.17 | 7.54 | 4.08 | 4.27 | 0.58
4 | CCCN1CCC(c2ccc(Nc3nc(Nc4cc(F)ccc4C(N)=O)c4cc[nH]c4n3)c(OC)c2)CC1 | 95 | 6.55 | 11.2 | 4.92 | 7.3 | 2.18 | 20 | 8.25 | 22.9 | 4.34 | 15 | 8.78 | 46.5 | 6.28 | 43.8 | 4.13 | 9.42 | 8.22 | 36.4 | 10.4
5 | c1ccc(COc2ccc(Nc3ncnc4ccc(-c5ccco5)cc34)cc2)cc1 | 1.92 | 1.51 | 2.5 | 1.39 | 1.94 | 1.57 | 12.7 | 7.46 | 2.85 | 0.09 | 1.01 | 3.81 | 6.96 | 2.63 | 3.21 | 2.49 | 3.6 | 2.39 | 2.43 | -0.23
6 | COc1cc(N2CCN(C(C)C)CC2)ccc1Nc1nc(Nc2ccc(F)cc2C(N)=O)c2cc[nH]c2n1 | 96 | 2.75 | 2.96 | 1.54 | 1.29 | 4.46 | 8.43 | 7.18 | 0.66 | 1.72 | 13.2 | 3.76 | 31.1 | 1.57 | 21.6 | 1.91 | 5.04 | 1.82 | 21.8 | 5.8
7 | CCn1c(-c2nonc2N)nc2c(C#CC(C)(C)O)ncc(OC3CCNCC3)c21 | 3.06 | 4.34 | 4.35 | 2.01 | 2.89 | 3.67 | 2.19 | 5.39 | -3.51 | 3.1 | 5.05 | 4.05 | 19.5 | 5.06 | 33.8 | 4.95 | 28.3 | 2.59 | 17 | 5.33
8 | N#Cc1c(NC(=O)CN2CCOCC2)sc2c1CCCC2 | 4.38 | 4.72 | 7.89 | 2.92 | 5.26 | 1.87 | 4.98 | 7.91 | 13 | 2.41 | 5.38 | 6.84 | 10.4 | 3.81 | 4.78 | 6.89 | 9.82 | 4.95 | 3.92 | 2.42
9 | Cc1ccc2c(-c3ccnc(Nc4ccccc4)n3)c(-c3ccc(F)cc3)nn2n1 | 2.78 | 10.8 | 50.1 | 8.55 | 44.4 | 3.07 | 23.9 | 1.64 | 8.18 | 3.5 | 4.61 | 14.8 | 47.9 | 8.2 | 46.6 | 4.09 | 4.32 | 11.6 | 59.1 | 22.5
10 | Cc1ccc(O)cc1Nc1ccnc2cc(-c3ccccn3)ccc12 | 49.7 | 72.8 | 94.3 | 65.2 | 91.9 | 1.35 | 4.24 | 11.7 | 5.41 | 3.21 | 5.77 | 67.2 | 89.5 | 81.4 | 96.2 | 7.02 | 6.98 | 70.4 | 105 | 53.4
11 | O=C(O[C@H]1CN[C@H](C#Cc2cc3ncnc(Nc4ccc(Cc5ccccc5)cc4)c3s2)C1)N1CCOCC1 | 0.57 | 0.85 | 4.14 | 0.33 | 3.75 | -0.63 | 2.01 | -1.3 | 4.56 | -0.21 | -2.65 | -1.51 | 7.66 | -1 | 2.55 | 1.75 | 3.96 | -0.15 | 1.53 | 2.34
12 | CN1CCC(n2cnc(-c3ccc(F)cc3)c2-c2ccnc(N)n2)CC1 | 4.69 | 1.99 | 10.1 | 1.43 | 6.85 | 0.51 | 6.73 | 2.36 | 0.93 | 0.53 | 3.89 | 6.86 | 25.6 | 3.56 | 17.9 | 4.48 | 5.18 | 4.45 | 16.9 | 4.26
13 | Cc1cccc(Nc2ncc(-c3ccccc3)o2)c1 | 2.88 | 3.9 | 8.28 | 2.22 | 7.24 | 3.9 | 2.26 | 3.88 | 2.78 | 0.01 | 5.58 | 7.16 | 29.9 | 1.63 | 5.43 | 7.94 | 50.3 | 22.5 | 48.7 | 7.93
